The values that follow come from PubChem BioAssay (EPA / NIEHS).

Results filed as inconclusive are left out. Some structures have more than one record in an assay (separate samples or runs), and their calls can disagree. Active and inactive are the calls of the source. The calls were made as follows: active = hit-call score of the fitted dose curve at least 0.9, where 1 is the maximum; inconclusive = response in the unintended direction; inactive = score below 0.9.

The AC50 is the concentration at which the activity in the assay is half-maximal.

Retinoic acid receptor RXR-alpha (Homo sapiens), sequence (P19793 whole entry, looked up, the tested form may be a part): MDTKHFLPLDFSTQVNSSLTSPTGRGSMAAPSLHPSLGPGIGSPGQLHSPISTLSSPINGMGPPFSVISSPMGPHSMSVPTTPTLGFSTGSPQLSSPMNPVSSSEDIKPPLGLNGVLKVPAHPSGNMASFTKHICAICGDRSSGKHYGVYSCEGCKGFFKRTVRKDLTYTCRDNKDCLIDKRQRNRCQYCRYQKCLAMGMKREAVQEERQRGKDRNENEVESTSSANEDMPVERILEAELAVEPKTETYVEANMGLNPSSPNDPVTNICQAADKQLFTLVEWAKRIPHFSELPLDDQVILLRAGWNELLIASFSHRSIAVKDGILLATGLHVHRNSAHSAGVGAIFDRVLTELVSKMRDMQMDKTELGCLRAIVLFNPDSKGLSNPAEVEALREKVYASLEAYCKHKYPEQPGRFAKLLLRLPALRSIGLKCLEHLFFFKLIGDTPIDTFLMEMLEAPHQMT

This experiment has as its target Retinoic acid receptor RXR-alpha (Homo sapiens) (UniProt P19793). As to the kind of experiment: OT_NURR1_NURR1RXRa_0480: Odyssey Thera (OT) 8-hour HEK293T Protein Complementation Assay for Nurr1/retinoid X receptor (RXR) (AID 2283385). On the procedure: OT_NURR1_NURR1RXRa_0480 is a cell-based assay that uses HEK293T, a human kidney cell line, with measurements taken at 8 hours after chemical dosing in a 384-well plate.OT_NURR1_NURR1RXRa_0480 is one of one assay component(s) measured or calculated from the OT_NURR1_NURR1RXRa_0480 assay. It is designed to make measurements of protein fragment complementation, a form of binding reporter, as detected with fluorescence intensity signals by Protein-fragment Complementation technology.Data from the assay component OT_NURR1_NURR1RXRa_0480 was analyzed into 1 assay endpoint. This assay endpoint, OT_NURR1_NURR1RXRa_0480, was analyzed in the positive analysis fitting direction relative to DMSO as the negative control and baseline of activity. Using a type of binding reporter, measures of receptor for gain-of-signal activity can be used to understand the binding at the pathway-level as they relate to the gene RXRA. Furthermore, this assay endpoint can be referred to as a primary readout, because the performed assay has only produced 1 assay endpoint. To generalize the intended target to other relatable targets, this assay endpoint is annotated to the nuclear receptor intended target family, where the subfamily is non-steroidal.
Protein-fragment complementation assay, or PCA, is a method for the identification and quantification of protein-protein interactions. In the PCA, the proteins of interest ("bait" and "prey") are each covalently linked to fragments of a third protein (e.g. DHFR, which acts as a "reporter"). Interaction between the bait and the prey proteins brings the fragments of the reporter protein in close proximity to allow them to form a functional reporter protein whose activity can be measured.
With `OCC(CO)(CBr)CBr`, the compound was classed as inactive. For `CCCCCCCCCC=CCC1CC(=O)OC1=O` (centres undefined), the result was inactive. As to `O=C1NS(=O)(=O)c2ccccc21`, the result was inactive.

For `CCC(C)c1ccccc1O` (centres undefined), the call was inactive. Consider `CCCCCCC(C)(C)C(=O)O`, for which the compound was classed as inactive. For `O=C(c1ccccc1)c1ccccc1`, the call was inactive. `CCCCCCc1ccc(N)cc1`: the result was inactive. With `CCCCCC(C)OC(=O)COc1ccc(Cl)c2cccnc12` (centres undefined), the AC50 is 15 µM (active). Regarding `CCCCc1oc2ccccc2c1C(=O)c1cc(I)c(OCCN(CC)CC)c(I)c1`, the AC50 was 8.75 µM (active) and the outcome was inactive. `N=C(N)c1ccc(OCCCCCOc2ccc(C(=N)N)cc2)cc1`: the outcome was inactive. `CCCCCCCCCCCC`: the half-maximal activity concentration (AC50) was 39.2 µM (active).

Regarding `CS(=O)(=O)c1ccc([C@@H](CC2CCCC2)C(=O)Nc2cnccn2)cc1Cl`, the outcome was inactive. For the compound `NS(=O)(=O)O`, the compound was classed as inactive. As for `c1cnc2c(c1)ccc1cccnc12`, the outcome was inactive. With `CCCCCCCCCCCCCCC`, the result was inactive. Turning to `O=C1OC2(c3ccccc31)c1cc(I)c(O)c(I)c1Oc1c2cc(I)c(O)c1I`, the result was inactive. As to `O=S(=O)(O)c1ccccc1`, the compound was classed as inactive. For `C[C@]12CC[C@@H]3c4ccc(O)cc4CC[C@H]3[C@@H]1C[C@@H](O)[C@@H]2O`, the result was inactive.

For the compound `O=C(CCCN1CCC(O)(c2ccc(Cl)cc2)CC1)c1ccc(F)cc1`, the result was inactive. `Cc1cc(C(C)(C)C)c(O)c(C(C)(C)C)c1`: the AC50 was 74.6 µM (active). Take `C=CC(C)(CCC=C(C)C)OC(C)=O` (centres undefined): the call was inactive.

In the case of `Cc1ccc(C)c(S(=O)(=O)O)c1`, the outcome was inactive. Still for that read-out and setting: for `CCCCC=O` the value was “inactive”; for `CCCCCCCCCCCC(=O)O`, “inactive”. As to `CN(Cc1cnc2nc(N)nc(N)c2n1)c1ccc(C(=O)N[C@@H](CCC(=O)O)C(=O)O)cc1`, the result was inactive.

`COc1cc([N+](=O)[O-])ccc1N`: the compound was called inactive. `CN(C)CCOC(c1ccccc1)c1ccccc1`: the call was inactive. `O=C(O)c1cccc(C(=O)O)n1`: the compound was called inactive.
